Laboratory results from PubChem BioAssay (NCATS).
Inconclusive results are not listed. Calls of active or inactive are those of the source. Unless noted, the call rests on the fitted dose curve; in most records, active means well fitted curve in the direction sought with a large enough effect; inconclusive means small, poorly fitted or top-dose-only effect, or another doubt; inactive means no such curve, though single readings can be large; an effect the other way counts as inactive or inconclusive.

Legend:
[1] = Cytometric Cell-Based qHTS for Inhibitors of the mTORC1 Signaling Pathway in MEF (Tsc2-/-, p53-/-) Cells (AID 2660); conditions: mTORC1 pathway cytometry; series mostly up to 38.3 µM;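 further: percent of cells above a phospho-rpS6 to PI ratio cutoff in each well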
How it was run: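 Immunofluorescence qHTS of rpS6 Ser235/236 phosphorylation: MEFs (Tsc2-/-, p53-/-) treated 24 h, 37 C, in DMEM + 10% FBS. Alexa-488 signal normalized to PI count, referenced to rapamycin (7.5 nM) and DMSO; PI cell number recorded for viability.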

[2] = High Content Imaging Cell-Based qHTS for Inhibitors of the mTORC1 Signaling Pathway in MEF (Tsc2-/-, p53-/-) Cells (AID 2666); conditions: series mostly up to 38.3 µM;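 further: percent of cells scored positive for phospho-rpS6 Ser235/236 immunostaining by imaging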
How it was run: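 Read-out: % positive cells per well, with thresholds from highest- and lowest-signal wells, based on phospho-rpS6 (Ser235/236) intensity normalized to Hoechst nuclear stain. Cells: Tsc2-/-, p53-/- MEFs carrying empty vector; compound 24 hrs, 37 degree Celsius.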

[3] = High Content Imaging Cell-Based qHTS for Inhibitors of the mTORC1 Signaling Pathway in MEF Cells (AID 2667); conditions: series mostly up to 38.3 µM;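 further: Tsc2-/- p53-/- MEFs stably re-expressing wild-type Tsc2 exposed 24 h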
How it was run: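 MEF (Tsc2-/-, p53-/-, WT Tsc2 re-expressed); cpd 24 h, 37 °C; PFA fix; Alexa-488 anti-p-rpS6 Ser235/236, PI, Hoechst; IN Cell imaging; Hoechst/Alexa-488 intensity ratio; % active cells, thresholds set from rapamycin and DMSO wells.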

[4] = Cytometry Cell-Based qHTS for Inhibitors of the mTORC1 Signaling Pathway in MEF cells (AID 2668); conditions: mTORC1 pathway readout; series mostly up to 38.3 µM;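 further: Tsc2-/- p53-/- mouse embryonic fibroblasts stably re-expressing wild-type Tsc2; percent cells positive for phospho-rpS6 Ser235/236 relative to propidium iodide stain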
How it was run: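 Pathway inhibition in WT Tsc2-rescued Tsc2-/-, p53-/- MEFs is measured as the Alexa-488 phospho-rpS6 to propidium iodide intensity ratio after 24 hrs of compound at 37 degree Celsius. PI-stained cell number gives viability.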

[5] = Validation screen for small molecules that induce DNA re-replication in MCF 10A normal breast cells (AID 463097); conditions: MCF 10A cells, DNA re-replication phenotype imaging; series mostly up to 46.1 µM; further: nearly all actives have a fitted effect of over 60% in size
How it was run: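 DNA re-replication was detected as a rise in nuclei with elevated Hoechst fluorescence after a 48 hr compound exposure of MCF 10A cells at 37 C.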

[6] = molecular target: DNA polymerase III PolC-type (Bacillus subtilis (strain 168)) (UniProt P13267); test: qHTS Validation Assay for the Inhibitors of DNA Replication in Gram-Positive Bacteria (AID 485295); conditions: Gram-positive bacterial DNA replication assay; series mostly up to 57.1 µM;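 further: reconstituted holoenzyme with PolC plus beta clamp SSB and primase; PicoGreen fluorescence of double-stranded DNA made on primed circular M13 template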
How it was run: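 Primed replication of single-stranded M13Gori by a four-protein B. subtilis holoenzyme is measured at room temperature. Double-stranded product is quantified by PicoGreen fluorescence after an EDTA stop; inhibition is scaled between DMSO and EDTA controls.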

[7] = molecular target: Tumor susceptibility gene 101 protein (Homo sapiens) (UniProt Q99816); test: qHTS Validation Assay for Iinhibitors of HIV-1 Budding by Blocking the Interaction of PTAP/TSG101 (AID 485342; calls by dose curve); conditions: TSG101-PTAP binding, fluorescence polarization, 4-point titration; series mostly up to 115 µM
How it was run: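 Fluorescence anisotropy measured PTAP-Tsg101 interaction. Final concentrations were 10 uM protein domain and 50 nM labeled peptide, equilibrated 20 min at room temperature.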

[8] = qHTS Validation Assay to Find Inhibitors of Chronic Active B-Cell Receptor Signaling (AID 485345; active means well fitted curve in the direction sought with a large enough effect in the main read-out, with a control signal flat, not every such curve was filed as active); conditions: ABC-DLBCL cells, chronic BCR signaling reporter, CBG luciferase; series mostly up to 46.1 µM
How it was run: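 TMD8 ABC-DLBCL cells with dox-inducible green luciferase–IκBα fusion and red native luciferase; compounds 46 uM–3 nM, 4 h at 37C with doxycycline in 0.5% FBS IMDM. Green/red ratio normalized to basal and 10 uM MG-132.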

[9] = molecular target: Ubiquitin carboxyl-terminal hydrolase 2 (Homo sapiens) (UniProt O75604); test: qHTS Validation Assay for Inhibitors of Ubiquitin-specific Protease USP2a Using CHOP2 as the Reporter (AID 463106); conditions: USP2a cleavage of CHOP2 reporter, enzymatic; series mostly up to 38.3 µM
How it was run: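 USP2 core (10nM final) was preincubated with compound for 30min at RT in 20mM Tris-HCl pH 8.0, 2mM CaCl2, 2mM beta-mercaptoethanol, 0.05% CHAPS. Ub-CHOP2 and reporter substrate (25nM each) were added, and fluorescence (Ex 485/Em 531nm) was read after 60min.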

Measured: Potency

Sequence of DNA polymerase III PolC-type (Bacillus subtilis (strain 168)) (P13267 whole entry, looked up): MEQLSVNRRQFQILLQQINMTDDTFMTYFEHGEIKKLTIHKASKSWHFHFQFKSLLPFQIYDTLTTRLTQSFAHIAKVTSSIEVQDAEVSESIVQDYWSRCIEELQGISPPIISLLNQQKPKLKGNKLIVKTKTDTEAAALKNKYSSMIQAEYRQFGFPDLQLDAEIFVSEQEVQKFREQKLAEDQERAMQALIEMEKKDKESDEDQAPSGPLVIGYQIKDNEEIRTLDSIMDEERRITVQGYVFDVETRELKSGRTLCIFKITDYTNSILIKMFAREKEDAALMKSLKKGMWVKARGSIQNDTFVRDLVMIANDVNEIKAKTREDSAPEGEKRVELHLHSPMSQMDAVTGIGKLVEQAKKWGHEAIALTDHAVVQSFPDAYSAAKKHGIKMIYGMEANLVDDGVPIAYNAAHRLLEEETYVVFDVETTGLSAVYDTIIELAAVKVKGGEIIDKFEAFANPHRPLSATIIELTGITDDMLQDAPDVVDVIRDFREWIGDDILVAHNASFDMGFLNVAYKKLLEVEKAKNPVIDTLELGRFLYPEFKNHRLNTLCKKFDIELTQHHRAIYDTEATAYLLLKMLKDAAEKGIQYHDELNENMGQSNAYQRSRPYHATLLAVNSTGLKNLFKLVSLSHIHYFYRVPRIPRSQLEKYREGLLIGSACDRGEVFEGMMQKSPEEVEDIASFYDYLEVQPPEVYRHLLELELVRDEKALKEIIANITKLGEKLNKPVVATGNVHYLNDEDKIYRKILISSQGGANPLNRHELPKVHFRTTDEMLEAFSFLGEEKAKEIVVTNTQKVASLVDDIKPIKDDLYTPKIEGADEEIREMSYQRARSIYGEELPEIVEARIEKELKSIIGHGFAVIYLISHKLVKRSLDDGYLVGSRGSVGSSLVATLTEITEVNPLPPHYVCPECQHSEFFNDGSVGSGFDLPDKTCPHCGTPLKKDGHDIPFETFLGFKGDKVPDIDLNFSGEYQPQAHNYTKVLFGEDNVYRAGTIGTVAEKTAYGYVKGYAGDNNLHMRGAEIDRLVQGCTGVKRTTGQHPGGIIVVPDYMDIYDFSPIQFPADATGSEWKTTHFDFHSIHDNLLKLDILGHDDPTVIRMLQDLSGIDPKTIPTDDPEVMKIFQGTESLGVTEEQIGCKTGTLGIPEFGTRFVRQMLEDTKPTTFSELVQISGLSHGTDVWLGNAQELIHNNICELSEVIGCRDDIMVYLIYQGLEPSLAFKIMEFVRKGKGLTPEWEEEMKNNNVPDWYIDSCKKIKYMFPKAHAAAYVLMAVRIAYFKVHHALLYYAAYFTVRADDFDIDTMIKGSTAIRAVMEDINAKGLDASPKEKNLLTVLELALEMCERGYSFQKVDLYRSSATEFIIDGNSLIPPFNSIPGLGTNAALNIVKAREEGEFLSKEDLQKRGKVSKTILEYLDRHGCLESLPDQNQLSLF
Sequence of Tumor susceptibility gene 101 protein (Homo sapiens) (Q99816 whole entry, looked up, the tested form may be a part): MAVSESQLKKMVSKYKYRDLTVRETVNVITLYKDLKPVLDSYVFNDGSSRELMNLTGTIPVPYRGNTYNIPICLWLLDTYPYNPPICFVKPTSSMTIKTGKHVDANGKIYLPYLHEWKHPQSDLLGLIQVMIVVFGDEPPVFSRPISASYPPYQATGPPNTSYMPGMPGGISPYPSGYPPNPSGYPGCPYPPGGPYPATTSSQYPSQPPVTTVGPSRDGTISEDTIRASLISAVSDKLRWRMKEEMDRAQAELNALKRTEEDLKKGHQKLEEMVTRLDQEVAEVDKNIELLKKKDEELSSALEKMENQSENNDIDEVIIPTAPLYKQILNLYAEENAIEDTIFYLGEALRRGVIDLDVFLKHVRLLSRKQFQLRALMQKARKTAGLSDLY
Sequence of Ubiquitin carboxyl-terminal hydrolase 2 (Homo sapiens) (O75604 whole entry, looked up): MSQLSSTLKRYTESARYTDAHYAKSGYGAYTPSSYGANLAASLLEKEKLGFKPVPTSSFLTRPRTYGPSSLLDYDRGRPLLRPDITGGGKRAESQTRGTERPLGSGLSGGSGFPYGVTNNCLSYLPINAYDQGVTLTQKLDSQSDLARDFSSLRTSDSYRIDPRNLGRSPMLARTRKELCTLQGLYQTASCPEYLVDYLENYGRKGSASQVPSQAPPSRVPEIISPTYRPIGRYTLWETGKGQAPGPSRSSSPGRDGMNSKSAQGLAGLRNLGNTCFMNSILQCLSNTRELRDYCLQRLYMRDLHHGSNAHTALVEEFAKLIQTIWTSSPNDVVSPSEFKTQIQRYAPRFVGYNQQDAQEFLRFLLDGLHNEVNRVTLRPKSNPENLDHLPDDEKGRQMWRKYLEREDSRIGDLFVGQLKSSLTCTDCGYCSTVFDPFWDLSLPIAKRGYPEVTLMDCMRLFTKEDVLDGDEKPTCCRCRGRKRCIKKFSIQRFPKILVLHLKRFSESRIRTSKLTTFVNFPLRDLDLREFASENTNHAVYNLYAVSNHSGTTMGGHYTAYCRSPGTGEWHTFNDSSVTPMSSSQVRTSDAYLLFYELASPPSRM

CO/N=C(\C(=O)N[C@@H]1C(=O)N2C(C(=O)O)=C(CSc3nc(=O)c(O)nn3C)CSC12)c1csc(N)n1 (some centres not stated)
not listed: [9]
inactive: all other assays above

N[C@@H](Cc1ccc(O)c(I)c1)C(=O)O
not listed: [7]
inactive: all other assays above

Cn1c(=O)[nH]c2ncn(C)c2c1=O
inactive: all assays above

CCCCS(=N)(=O)CC[C@H](N)C(=O)O (some centres not stated)
inactive: all assays above

CCCCCC(O)CCCC(=O)O (configuration not stated)
inactive: all assays above

Cc1ccccc1/C=C/C1=NCCN1
not listed: [5] | [8]
inactive: all other assays above

O=C1NC(=O)c2cc(Nc3ccccc3)c(Nc3ccccc3)cc21
not listed: [5] | [8]
inactive: all other assays above

N[C@H](C(=O)O)[C@H](Cc1ccccc1)C(=O)O
not listed: [5]
inactive: all other assays above

NC[C@@H]1O[C@H](c2ccccc2)Cc2c1ccc(O)c2O
not listed: [5] | [7]
inactive: all other assays above

CN1Cc2sccc2C(c2ccc(O)c(O)c2)C1 (configuration not stated)
not listed: [5]
inactive: all other assays above

CCCC(=O)NCCc1c2n(c3ccc(OC)cc13)CCCc1ccccc1-2
not listed: [5] | [8]
inactive: all other assays above
